# Laboratory results from PubChem BioAssay (NCATS).
# Records with an inconclusive call do not appear. For part of these data: Entries with a potency or affinity are not part of this list. Activity calls are given as the source filed them.
# Key:
# [1] = Ebola virus entry assay, ratio channel
# [2] = Ebola virus entry assay, green channel fluorescence
# [3] = Ebola virus entry assay, reporter ratio channel; AC50: Channel type: primary unless noted; outcome: Channel type: primary unless noted
# [4] = Ebola virus entry assay, blue channel (ratio component)
# [5] = Ebola virus entry cell assay, ratio channel
# [6] = qHTS assay for measurement of the activity of small molecule inhibitors on Zika virus induced Caspase-3 activity in human iPSC derived neural progenitor cells (hNPCs) (AID 1224857; active means well fitted curve in the direction sought with a large enough effect; an effect the other way counts as inactive or inconclusive; further: % of control where 0% means no effect; nearly all actives have a fitted effect of over 65% in size); conditions: hNPCs ZIKV-induced caspase-3/7, Caspase-Glo luminescence, 6 h; series mostly up to 45.7 µM
# Procedure, shortened: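 Pretreat hNPCs with compound 1 h; infect ZIKV 2 FFU/cell; 6 h 37 C, 5% CO2; Caspase-Glo 3/7, 30 min RT; luminescence; normalize to no-virus and virus-only wells.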
# [7] = qHTS assay for measurement of the activity of small molecule inhibitors on Zika virus induced Caspase-3 activity in human astrocytoma cells (AID 1224859; active means well fitted curve in the direction sought with a large enough effect; an effect the other way counts as inactive or inconclusive;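 further: plate controls were ZIKV-infected untreated cells for no effect and uninfected cells for full effect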); conditions: SNB-19 ZIKV-induced caspase-3/7, luminescence, 6 h; series mostly up to 45.7 µM
# Procedure, shortened: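 Human SNB-19 astrocytoma cells in RPMI 1640 with 10% FBS receive compound one hour ahead of Zika virus at 2 FFU/cell. After 6 h infection, caspase-3/7 activity is detected by Caspase-Glo luminescence.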
# [8] = qHTS assay to identify small molecule inhibitors of chordoma cells - UCH-1 (AID 1259355; active means well fitted curve in the direction sought with a large enough effect; an effect the other way counts as inactive or inconclusive; further: on the % scale 0 is the no-effect control and ±100 the full control effect; nearly all actives have a fitted effect of over 55% in size); conditions: UCH-1 chordoma viability, CellTiter-Glo, 48 h, combination; series mostly up to 46.1 µM
# Procedure, shortened: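 Cells (800/well) were seeded and left overnight at 37 C, 5% CO2, then treated with drugs at 15 concentrations plus a combination mix of auranofin, camptothecin, doxorubicin, rubitecan and topotecan. Viability after 48hr was read by CellTiter-Glo luminescence.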
# [9] = qHTS assay to identify small molecule inhibitors of chordoma cells - UCH-2 (AID 1259356; active means well fitted curve in the direction sought with a large enough effect; an effect the other way counts as inactive or inconclusive; further: on the % scale 0 is the no-effect control and ±100 the full control effect); conditions: UCH-2 chordoma viability, CellTiter-Glo ATP luminescence, 48 h; series mostly up to 46.1 µM
# [10] = High-throughput drug toxicity screening in the BPDCN cell line Gen2.2 (AID 1224824); conditions: Gen2.2 BPDCN cells; at 45.8 µM (top of the series) unless noted;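 further: cells exposed to compounds for 48 h before reading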
# Procedure, shortened: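 CellTiter-Glo luminescence after 48 h compound exposure of Gen2.2 cells; percent activity set with DMSO as 100% and bortezomib (9.2 uM final) as 0%. Cells seeded at 500 per well, RPMI + 10% FBS, 37 °C.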
# [11] = High-throughput drug toxicity screening in the BPDCN cell line Cal-1 (AID 1224825); conditions: Cal-1 BPDCN cell viability, qHTS; at 45.8 µM (top of the series) unless noted
# Procedure, shortened: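 Cal-1 cells, 500 per well in phenol-red-free RPMI with 10% FBS, exposed to compounds for 48 hours at 37C, 5% CO2. Viability read by CellTiter-Glo luminescence; percent activity normalized to DMSO (100%) and 9.2 uM bortezomib final (0%).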
# [12] = qHTS Screen of the MIPE 4.0 Collection Against Ewings Sarcoma (RDES) (AID 1259252; active means well fitted curve in the direction sought with a large enough effect; an effect the other way counts as inactive or inconclusive;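 further: 100% = DMSO-treated cells and 0% = medium-only wells without cells; nearly all actives have a fitted effect of over 35% in size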); conditions: RD-ES Ewing sarcoma viability, CellTiter-Glo, 48 h; series mostly up to 45.8 µM
# Procedure, shortened: (§1)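 Log-phase cells in RPMI with 5% FBS attached for 4 h, then received compounds as a titration for 48 h at 37C, 5% CO2. Viability was read by CellTiter-Glo luminescence and normalized to DMSO and no-cell wells.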
# [13] = qHTS Screen of the MIPE 4.0 Collection Against Ewings Sarcoma (TC71) (AID 1259253; active means well fitted curve in the direction sought with a large enough effect; an effect the other way counts as inactive or inconclusive;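 further: 100% = DMSO-treated cells and 0% = medium-only wells without cells; nearly all actives have a fitted effect of over 40% in size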); conditions: TC71 Ewing sarcoma viability, CellTiter-Glo, 48 h; series mostly up to 45.8 µM
# Procedure, shortened: as §1
# [14] = qHTS Screen of the MIPE 4.0 Collection Against Ewings Sarcoma (EW8) (AID 1259255; active means well fitted curve in the direction sought with a large enough effect; an effect the other way counts as inactive or inconclusive;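 further: 100% = DMSO-treated cells and 0% = medium-only wells without cells; nearly all actives have a fitted effect of over 35% in size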); conditions: EW8 Ewing sarcoma viability, CellTiter-Glo, 48 h; series mostly up to 45.8 µM
# Procedure, shortened: as §1
# [15] = qHTS Screen of the MIPE 4.0 Collection Against Ewings Sarcoma (TC32) (AID 1259256; active means well fitted curve in the direction sought with a large enough effect; an effect the other way counts as inactive or inconclusive;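 further: 100% = DMSO-treated cells and 0% = medium-only wells without cells; nearly all actives have a fitted effect of over 45% in size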); conditions: TC32 Ewing sarcoma viability, CellTiter-Glo, 48 h; series mostly up to 45.8 µM
# Procedure, shortened: as §1
compound,measurement,setting,value
C=CCN1C[C@H](C(=O)N(CCCN(C)C)C(=O)NCC)C[C@@H]2c3cccc4[nH]cc(c34)C[C@H]21,outcome,[1],inactive
same,outcome,[2],inactive
same,outcome,[3],inactive
same,outcome,[4],inactive
same,AC50,[5],15.8 µM (active)
NCCS(=O)(=O)O,outcome,[1],inactive
same,outcome,[2],inactive
same,outcome,[3],inactive
same,outcome,[4],inactive
CNCC(O)c1ccc(O)c(O)c1 (stereo not drawn),outcome,[1],inactive
same,outcome,[2],inactive
same,outcome,[3],inactive
same,outcome,[4],inactive
c1ccc2c(c1)sc1ccccc12,outcome,[1],inactive
same,outcome,[2],inactive
same,outcome,[3],inactive
same,outcome,[4],inactive
same,outcome,[6],inactive
same,outcome,[7],inactive
same,outcome,[8],inactive
same,outcome,[9],inactive
CCCCCCCCCCCCSCCOCCO,outcome,[1],inactive
same,outcome,[2],inactive
same,outcome,[3],inactive
same,outcome,[4],inactive
CC(Cc1ccccc1)NCCn1cnc2c1c(=O)n(C)c(=O)n2C (stereo not drawn),outcome,[1],inactive
same,outcome,[2],inactive
same,outcome,[3],inactive
same,outcome,[4],inactive
same,outcome,[6],inactive
same,outcome,[7],inactive
C[C@]12CCC(=O)C=C1CC[C@@H]1[C@H]3CC[C@](C)(O)[C@@]3(C)CC[C@@H]12,outcome,[1],inactive
same,outcome,[2],inactive
same,outcome,[3],inactive
same,outcome,[4],inactive
same,"cell viability, % of control (lower = more cytotoxic)",[10],95.2% [at 92.2 µM]
same,viability (% of control),[11],93.9% [at 92.2 µM]
same,outcome,[6],inactive
same,outcome,[7],inactive
O=c1cc(O)c(Cl)c[nH]1,outcome,[1],inactive
same,outcome,[2],inactive
same,outcome,[3],inactive
same,outcome,[4],inactive
CC(Cc1ccccc1)N(C)Cc1ccco1 (stereo not drawn),outcome,[1],inactive
same,outcome,[2],inactive
same,outcome,[3],inactive
same,outcome,[4],inactive
same,outcome,[6],inactive
same,outcome,[7],inactive
O=C(COCCOCCOCC(=O)Nc1c(I)cc(I)c(C(=O)O)c1I)Nc1c(I)cc(I)c(C(=O)O)c1I,outcome,[1],inactive
same,outcome,[2],inactive
same,outcome,[3],inactive
same,outcome,[4],inactive
NC(=O)c1ncn([C@@H]2O[C@H](CO)[C@@H](O)[C@H]2O)c1O,outcome,[1],inactive
same,outcome,[2],inactive
same,outcome,[3],inactive
same,outcome,[4],inactive
CC(=O)N(CC(O)CO)c1c(I)c(C(=O)NCC(O)CO)c(I)c(C(=O)NCC(O)CO)c1I (stereo not drawn),outcome,[1],inactive
same,outcome,[2],inactive
same,outcome,[3],inactive
same,outcome,[4],inactive
COc1cc(CC(C)N)cc(OC)c1OC (stereo not drawn),outcome,[1],inactive
same,outcome,[2],inactive
same,outcome,[3],inactive
same,outcome,[4],inactive
same,outcome,[6],inactive
same,outcome,[7],inactive
CC(N)CCCC(C)(C)O (stereo not drawn),outcome,[1],inactive
same,outcome,[2],inactive
same,outcome,[3],inactive
same,outcome,[4],inactive
CCCN(CCC)C(=O)Cc1c(-c2ccc(Cl)cc2)nc2ccc(Cl)cn12,outcome,[1],inactive
same,outcome,[2],inactive
same,outcome,[3],inactive
same,outcome,[4],inactive
same,outcome,[6],inactive
same,outcome,[7],inactive
CC(C)(C)c1cc(C=O)cc(C(C)(C)C)c1O,outcome,[1],inactive
same,outcome,[2],inactive
same,outcome,[3],inactive
same,outcome,[4],inactive
CCN[C@@H](C)Cc1ccccc1,outcome,[1],inactive
same,outcome,[2],inactive
same,outcome,[3],inactive
same,outcome,[4],inactive
same,outcome,[6],inactive
same,outcome,[7],inactive
O=C(O)c1cccnc1,outcome,[1],inactive
same,outcome,[2],inactive
same,outcome,[3],inactive
same,outcome,[4],inactive
CC(=O)NCCCCCC(=O)O,outcome,[1],inactive
same,outcome,[2],inactive
same,outcome,[3],inactive
same,outcome,[4],inactive
CCOCCn1c(C2CCN(CCc3ccc(C(C)(C)C(=O)O)cc3)CC2)nc2ccccc21,outcome,[1],inactive
same,outcome,[2],inactive
same,outcome,[3],inactive
same,outcome,[4],inactive
CCN(CC)C(=O)c1ccc(O)c(OC)c1,outcome,[1],inactive
same,outcome,[2],inactive
same,outcome,[3],inactive
same,outcome,[4],inactive
Nc1ccc(S(=O)(=O)NCc2ccccc2)cc1,outcome,[1],inactive
same,outcome,[2],inactive
same,outcome,[3],inactive
same,outcome,[4],inactive
O=C1c2ccccc2C(=O)c2c1ccc(O)c2O,outcome,[1],inactive
same,outcome,[2],inactive
same,outcome,[3],inactive
same,outcome,[4],inactive
CCc1cc2c(s1)-n1c(C)nnc1CN=C2c1ccccc1Cl,outcome,[1],inactive
same,outcome,[2],inactive
same,outcome,[3],inactive
same,outcome,[4],inactive
same,outcome,[6],inactive
same,outcome,[7],inactive
CC(C)=CCC/C(C)=C/CO,outcome,[1],inactive
same,outcome,[2],inactive
same,outcome,[3],inactive
same,outcome,[4],inactive
CC(C)OP(=O)(CP(=O)(OC(C)C)OC(C)C)OC(C)C,outcome,[1],inactive
same,outcome,[2],inactive
same,outcome,[3],inactive
same,outcome,[4],inactive
c1ccc(N2CCNCC2)cc1,outcome,[1],inactive
same,outcome,[2],inactive
same,outcome,[3],inactive
same,outcome,[4],inactive
same,outcome,[6],inactive
same,outcome,[7],inactive
COCCCN1CCC(NC(=O)c2cc(Cl)c(N)c3c2OCC3)CC1,outcome,[1],inactive
same,outcome,[2],inactive
same,outcome,[3],inactive
same,outcome,[4],inactive
O=C1OC(CCN2CCCCC2)OC1(c1ccccc1)c1ccccc1 (stereo not drawn),outcome,[1],inactive
same,outcome,[2],inactive
same,outcome,[3],inactive
same,outcome,[4],inactive
same,outcome,[6],inactive
same,outcome,[7],inactive
CCOC(=O)CC(SP(=S)(OC)OC)C(=O)OCC (stereo not drawn),outcome,[1],inactive
same,outcome,[2],inactive
same,outcome,[3],inactive
same,outcome,[4],inactive
same,outcome,[6],inactive
same,outcome,[7],inactive
same,outcome,[8],inactive
same,outcome,[9],inactive
CCN(CC)S(=O)(=O)c1ccc(C(=O)O)cc1,outcome,[1],inactive
same,outcome,[2],inactive
same,outcome,[3],inactive
same,outcome,[4],inactive
Nc1ccc([As](=O)(O)O)cc1,outcome,[1],inactive
same,outcome,[2],inactive
same,outcome,[3],inactive
same,outcome,[4],inactive
same,outcome,[6],inactive
same,outcome,[7],inactive
same,outcome,[8],inactive
same,outcome,[9],inactive
CCN(CC)CC(=O)Oc1ccc(NC(C)=O)cc1,outcome,[1],inactive
same,outcome,[2],inactive
same,outcome,[3],inactive
same,outcome,[4],inactive
CCC1(c2ccc(N)cc2)CCC(=O)NC1=O (stereo not drawn),outcome,[1],inactive
same,outcome,[2],inactive
same,outcome,[3],inactive
same,outcome,[4],inactive
same,"cell viability, % of control (lower = more cytotoxic)",[10],153%
same,viability (% of control),[11],111%
same,outcome,[6],inactive
same,outcome,[7],inactive
same,Potency,[12],inactive
same,Potency,[13],inactive
same,outcome,[14],inactive
same,Potency,[15],inactive
same,outcome,[8],inactive
same,outcome,[9],inactive
COc1cc(OC)c(OC)cc1C=O,outcome,[1],inactive
same,outcome,[2],inactive
same,outcome,[3],inactive
same,outcome,[4],inactive
same,"cell viability, % of control (lower = more cytotoxic)",[10],98.9%
same,viability (% of control),[11],98.8%
same,outcome,[6],inactive
same,outcome,[7],inactive
CNCC(=O)c1ccc(O)c(O)c1,outcome,[1],inactive
same,outcome,[2],inactive
same,outcome,[3],inactive
same,outcome,[4],inactive
same,outcome,[6],inactive
same,outcome,[7],inactive
CC[N+](C)(CC)CCOC(=O)C1c2ccccc2Oc2ccccc21,outcome,[1],inactive
same,outcome,[2],inactive
same,outcome,[3],inactive
same,outcome,[4],inactive
CN(c1nccc(=O)[nH]1)C1CCN(c2nc3ccccc3n2Cc2ccc(F)cc2)CC1,outcome,[1],inactive
same,outcome,[3],inactive
same,outcome,[4],inactive
CCN(CC)CCc1c[nH]c2ccccc12,outcome,[1],inactive
same,outcome,[2],inactive
same,outcome,[3],inactive
same,outcome,[7],inactive
COc1cccc(C(=O)CCN[C@@H](C)[C@H](O)c2ccccc2)c1,outcome,[1],inactive
same,outcome,[2],inactive
same,outcome,[3],inactive
same,outcome,[4],inactive
same,outcome,[7],inactive
Cc1ncsc1CCCl,outcome,[1],inactive
same,outcome,[2],inactive
same,outcome,[3],inactive
same,outcome,[4],inactive
same,outcome,[6],inactive
same,outcome,[7],inactive
same,outcome,[8],inactive
same,outcome,[9],inactive
NC(=O)c1cc([N+](=O)[O-])cc([N+](=O)[O-])c1,outcome,[1],inactive
same,outcome,[2],inactive
same,outcome,[3],inactive
same,outcome,[4],inactive
same,outcome,[7],inactive
same,outcome,[8],inactive
same,outcome,[9],inactive
C=C[C@H]1CN2CC[C@H]1C[C@H]2[C@H](O)c1ccnc2ccc(OC)cc12,AC50,[1],22.4 µM (active)
same,outcome,[2],inactive
same,AC50,[3],22.4 µM (active)
same,outcome,[5],inactive
